Reference: PubChem BioAssay (NCI)
Compounds without any hit were thinned out: in the full panel of roughly 83,000, 20% have a hit.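 96-well plates, one dose, 48 hours. Percent growth reported; active if below 10.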 Active and inactive are the calls of the source.

Assays:
Test in all cases: NCI-60 one-dose screen, 48 h (100 = growth as untreated, 0 = no growth, -100 = all killed)
Details in all cases: 10 µM unless noted
[1] = tested on: SK-MEL-2 melanoma
[2] = tested on: EKVX NSCLC
[3] = tested on: SN12C renal
[4] = tested on: UO-31 renal
[5] = tested on: TK-10 renal
[6] = tested on: ACHN renal
[7] = tested on: A498 renal
[8] = tested on: CCRF-CEM leukemia
[9] = tested on: MOLT-4 leukemia
[10] = tested on: SR leukemia
[11] = tested on: RPMI-8226 leukemia
[12] = tested on: OVCAR-8 ovarian
[13] = tested on: OVCAR-5 ovarian
[14] = tested on: OVCAR-4 ovarian
[15] = tested on: SK-OV-3 ovarian
[16] = tested on: IGROV1 ovarian
[17] = tested on: OVCAR-3 ovarian
[18] = tested on: NCI/ADR-RES ovarian
[19] = tested on: HS 578T breast

Measured: growth

CNC(=O)NN
inactive: [1] 119% | [2] 91.5% | [3] 110% | [4] 71.7% | [5] 111% | [6] 88.9% | [7] 93.2% | [8] 65.8% | [9] 105% | [10] 104% | [11] 91.9% | [12] 97.5% | [13] 82.5% | [14] 110% | [15] 95.9% | [16] 108% | [17] 91.8% | [18] 105%

COC(=O)c1oc2c(C(C)=O)c(OCCCN(C)C)ccc2c1C
inactive: [1] 106% | [2] 187% | [3] 109% | [4] 75.3% | [5] 90.8% | [6] 107% | [7] 125% | [9] 85.8% | [10] 95% | [11] 97.2% | [12] 111% | [13] 101% | [14] 96.4% | [15] 121% | [16] 30.1% | [19] 97.3% | [18] 87.4%
active: [8] -13.6%

CN1CCN(Cn2nc(-c3cc(F)c(Cl)cc3Cl)n(/N=C/c3ccc(N(C)C)cc3)c2=S)CC1
inactive: [1] 90.2% | [2] 87.1% | [3] 102% | [4] 55.5% | [5] 90.2% | [6] 92.7% | [7] 78.8% | [8] 83.5% | [9] 99.1% | [10] 43.8% | [11] 80.9% | [12] 90.8% | [13] 106% | [14] 106% | [15] 77.4% | [16] 57.8% | [19] 63.5% | [18] 65.9%

Cn1c2ccccc2c2ssc(=S)c21
inactive: [1] 92.8% | [2] 39.5% | [3] 116% | [4] 84% | [5] 111% | [6] 114% | [7] 86.1% | [8] 116% | [9] 75.5% | [10] 103% | [11] 124% | [12] 102% | [13] 99.7% | [14] 89.5% | [15] 119% | [19] 70.3% | [18] 86.8%
active: [16] -26.5%

CC(C)Cn1cnc2c3ccccc3nc(NCn3nc(-c4cc(Cl)cc(Cl)c4Cl)oc3=S)c21
inactive: [1] 90.8% | [2] 89.1% | [3] 98.5% | [4] 64.8% | [5] 108% | [6] 97.6% | [7] 89.5% | [9] 20.4% | [10] 25.5% | [11] 74.8% | [12] 98.4% | [13] 88.3% | [14] 88.2% | [15] 109% | [16] 51% | [19] 116% | [18] 66.4%
active: [8] 6.87%

O=C1C(SCCO)=C(SCCO)C(=O)N1c1ccc(-c2ccccc2)cc1
active: [1] -73.5% | [4] -96.5% | [5] -57.8% | [6] -99.5% | [8] -43.8% | [9] -33.6% | [10] -47.6% | [11] -14% | [12] 3.35% | [17] -92% | [19] -50.7%
inactive: [2] 129% | [3] 72.4% | [7] 105% | [13] 102% | [14] 10.3% | [15] 106% | [18] 104%

CC(C)(C)NCC(O)COc1c(Br)c(Br)c(Br)c2c1OC(C)(C)C2 (stereo not drawn)
active: [1] -71.9% | [4] -81.8% | [5] -77.8% | [6] -60.1% | [7] -6.49% | [8] -62.5% | [9] -56.1% | [10] -61.6% | [11] -72.8% | [12] -54.8% | [13] -73.2% | [16] -84.2% | [19] -64.8% | [18] -15.9%
inactive: [2] 50.1% | [3] 33.2% | [14] 15.3% | [15] 92.1%

COc1cc2c(/C=C3/C(=O)Nc4ccc(O)cc43)c(Cl)n(Cc3cc(OC)c(OC)c(OC)c3)c2cc1C
inactive: [1] 36.7% | [2] 13.3% | [3] 59.6% | [5] 25.8% | [6] 130% | [7] 24.9% | [12] 22.3% | [13] 74.1% | [14] 21.8% | [15] 38.5% | [16] 26.9%
active: [4] -0.307% | [8] -9.62% | [9] -24.1% | [10] -38.1% | [11] -22.9% | [19] 4.73% | [18] 9.32%

Fc1ccc(/C=N/n2c(-c3cc(Cl)cc(Cl)c3Cl)nn(CNc3ccc(Cl)nn3)c2=S)cc1
inactive: [1] 98.1% | [2] 104% | [3] 102% | [4] 89.4% | [5] 103% | [6] 104% | [7] 105% | [9] 75.1% | [10] 79.7% | [11] 82.4% | [12] 95.7% | [13] 89.9% | [14] 91.8% | [15] 90.2% | [16] 96.3% | [19] 108% | [18] 86.7%
active: [8] -70.4%

CN(C)c1ccc(/C=N/n2c(-c3cc(F)c(Cl)cc3Cl)nn(CN3CCOCC3)c2=S)cc1
inactive: [1] 104% | [2] 107% | [3] 103% | [4] 69.1% | [5] 107% | [6] 98.6% | [7] 77.9% | [8] 92.4% | [9] 88.8% | [10] 83.6% | [11] 97.2% | [12] 104% | [13] 92.8% | [14] 106% | [15] 101% | [16] 104% | [19] 110% | [18] 97.3%

COc1cc(NC(C)CCCN2C(=O)c3ccccc3C2=O)c2nc(C)ccc2c1OC (stereo not drawn)
active: [8] -56.3%
inactive: [1] 96.8% | [2] 96.3% | [3] 92.1% | [4] 98.1% | [5] 98.8% | [6] 99.5% | [7] 97.5% | [9] 73.6% | [10] 36.7% | [11] 70.1% | [12] 88.2% | [13] 100% | [14] 69.4% | [15] 106% | [16] 129% | [19] 113% | [18] 83.3%

COc1cc(NC(C)CCCN2C(=O)c3ccccc3C2=O)c2ncccc2c1OC (stereo not drawn)
active: [8] -26.9% | [9] -67.5%
inactive: [1] 94.8% | [2] 69% | [3] 109% | [4] 59.4% | [5] 93.6% | [6] 97.9% | [7] 104% | [10] 35.4% | [11] 55.5% | [12] 85.5% | [13] 99.1% | [14] 50.8% | [15] 92.5% | [16] 63.6% | [19] 95.7% | [18] 90.6%

COc1cc(/C=C/C(=O)c2c(C)n([O-])c3cc(C)c(C)cc3[n+]2=O)cc(OC)c1OC
active: [16] -21.3%
inactive: [1] 69.6% | [2] 79.2% | [3] 72.8% | [4] 14.2% | [5] 77% | [6] 69.2% | [7] 41.8% | [8] 38% | [9] 44.3% | [10] 29% | [11] 38.8% | [12] 63.2% | [13] 111% | [14] 73.3% | [15] 86.6% | [19] 69% | [18] 72%

Nc1n[nH]c2cccc(C#Cc3cccc(NC(=O)c4cccc(C(F)(F)F)c4)c3)c12
active: [1] 8.52% | [4] 3.58% | [19] -0.652%
inactive: [2] 65.4% | [3] 40.7% | [5] 41% | [6] 28.6% | [7] 14.9% | [8] 28.8% | [9] 27.3% | [10] 27.2% | [11] 29.3% | [12] 47.2% | [13] 31.3% | [14] 44.1% | [15] 46.3% | [17] 49.2% | [18] 43.2%

COc1cc(-c2nc3ccccc3s2)ccc1OCc1nc2n(n1)S(=O)(=O)c1ccccc1N2C
active: [8] 4.89%
inactive: [1] 85.9% | [2] 53.6% | [3] 107% | [4] 72.8% | [5] 87.8% | [6] 94.3% | [7] 89.9% | [9] 89.1% | [10] 27.1% | [11] 61.2% | [12] 74.5% | [13] 99.1% | [14] 93.3% | [15] 84.6% | [16] 25.6% | [19] 48.7% | [18] 93%

O=C1c2ccccc2C(=O)c2c(NCCN=Cc3c(O)ccc4ccccc34)cccc21
inactive: [1] 107% | [2] 73.3% | [3] 85.2% | [4] 49.9% | [5] 94.2% | [6] 65.3% | [7] 80.7% | [9] 76.9% | [10] 32% | [11] 78.7% | [12] 69.9% | [13] 112% | [14] 94.3% | [15] 84.2% | [17] 83.7% | [19] 82.7% | [18] 85.5%
active: [8] -46.1%
